# Measurements: the supplement of paper PMC11001985
# A number with no mark means an inactive call.
# Compound: C#CCNC(=O)CCSSCCC(=O)NCCc1ccc(C=O)c(C=O)c1
# Test: lysine labeling ratio R10:1 (500 µM / 50 µM probe), SILAC-ABPP in living cells; higher = lower intrinsic lysine reactivity toward the probe, active = 2 or less
# Details: HeLa; probe concentrations 500 vs 50 µM
# Summary of the method: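 An alkyne-tagged lysine probe with a disulfide linker labelled living HeLa cells in PBS at room temperature at either 50 µM or 500 µM, using SILAC light and heavy cells in forward and reverse label swaps. Lysates were mixed, clicked to biotin-azide, trypsin-digested, enriched on neutravidin, DTT-released, alkylated and measured by LC-MS/MS on a TIMS-TOF Pro. Each lysine's R is the filtered median high-probe/low-probe MS1 peptide ratio, combined as the median over forward and reverse replicates, with 20 as the upper limit.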
# Sequence of UniProt P02751 (P02751 whole entry): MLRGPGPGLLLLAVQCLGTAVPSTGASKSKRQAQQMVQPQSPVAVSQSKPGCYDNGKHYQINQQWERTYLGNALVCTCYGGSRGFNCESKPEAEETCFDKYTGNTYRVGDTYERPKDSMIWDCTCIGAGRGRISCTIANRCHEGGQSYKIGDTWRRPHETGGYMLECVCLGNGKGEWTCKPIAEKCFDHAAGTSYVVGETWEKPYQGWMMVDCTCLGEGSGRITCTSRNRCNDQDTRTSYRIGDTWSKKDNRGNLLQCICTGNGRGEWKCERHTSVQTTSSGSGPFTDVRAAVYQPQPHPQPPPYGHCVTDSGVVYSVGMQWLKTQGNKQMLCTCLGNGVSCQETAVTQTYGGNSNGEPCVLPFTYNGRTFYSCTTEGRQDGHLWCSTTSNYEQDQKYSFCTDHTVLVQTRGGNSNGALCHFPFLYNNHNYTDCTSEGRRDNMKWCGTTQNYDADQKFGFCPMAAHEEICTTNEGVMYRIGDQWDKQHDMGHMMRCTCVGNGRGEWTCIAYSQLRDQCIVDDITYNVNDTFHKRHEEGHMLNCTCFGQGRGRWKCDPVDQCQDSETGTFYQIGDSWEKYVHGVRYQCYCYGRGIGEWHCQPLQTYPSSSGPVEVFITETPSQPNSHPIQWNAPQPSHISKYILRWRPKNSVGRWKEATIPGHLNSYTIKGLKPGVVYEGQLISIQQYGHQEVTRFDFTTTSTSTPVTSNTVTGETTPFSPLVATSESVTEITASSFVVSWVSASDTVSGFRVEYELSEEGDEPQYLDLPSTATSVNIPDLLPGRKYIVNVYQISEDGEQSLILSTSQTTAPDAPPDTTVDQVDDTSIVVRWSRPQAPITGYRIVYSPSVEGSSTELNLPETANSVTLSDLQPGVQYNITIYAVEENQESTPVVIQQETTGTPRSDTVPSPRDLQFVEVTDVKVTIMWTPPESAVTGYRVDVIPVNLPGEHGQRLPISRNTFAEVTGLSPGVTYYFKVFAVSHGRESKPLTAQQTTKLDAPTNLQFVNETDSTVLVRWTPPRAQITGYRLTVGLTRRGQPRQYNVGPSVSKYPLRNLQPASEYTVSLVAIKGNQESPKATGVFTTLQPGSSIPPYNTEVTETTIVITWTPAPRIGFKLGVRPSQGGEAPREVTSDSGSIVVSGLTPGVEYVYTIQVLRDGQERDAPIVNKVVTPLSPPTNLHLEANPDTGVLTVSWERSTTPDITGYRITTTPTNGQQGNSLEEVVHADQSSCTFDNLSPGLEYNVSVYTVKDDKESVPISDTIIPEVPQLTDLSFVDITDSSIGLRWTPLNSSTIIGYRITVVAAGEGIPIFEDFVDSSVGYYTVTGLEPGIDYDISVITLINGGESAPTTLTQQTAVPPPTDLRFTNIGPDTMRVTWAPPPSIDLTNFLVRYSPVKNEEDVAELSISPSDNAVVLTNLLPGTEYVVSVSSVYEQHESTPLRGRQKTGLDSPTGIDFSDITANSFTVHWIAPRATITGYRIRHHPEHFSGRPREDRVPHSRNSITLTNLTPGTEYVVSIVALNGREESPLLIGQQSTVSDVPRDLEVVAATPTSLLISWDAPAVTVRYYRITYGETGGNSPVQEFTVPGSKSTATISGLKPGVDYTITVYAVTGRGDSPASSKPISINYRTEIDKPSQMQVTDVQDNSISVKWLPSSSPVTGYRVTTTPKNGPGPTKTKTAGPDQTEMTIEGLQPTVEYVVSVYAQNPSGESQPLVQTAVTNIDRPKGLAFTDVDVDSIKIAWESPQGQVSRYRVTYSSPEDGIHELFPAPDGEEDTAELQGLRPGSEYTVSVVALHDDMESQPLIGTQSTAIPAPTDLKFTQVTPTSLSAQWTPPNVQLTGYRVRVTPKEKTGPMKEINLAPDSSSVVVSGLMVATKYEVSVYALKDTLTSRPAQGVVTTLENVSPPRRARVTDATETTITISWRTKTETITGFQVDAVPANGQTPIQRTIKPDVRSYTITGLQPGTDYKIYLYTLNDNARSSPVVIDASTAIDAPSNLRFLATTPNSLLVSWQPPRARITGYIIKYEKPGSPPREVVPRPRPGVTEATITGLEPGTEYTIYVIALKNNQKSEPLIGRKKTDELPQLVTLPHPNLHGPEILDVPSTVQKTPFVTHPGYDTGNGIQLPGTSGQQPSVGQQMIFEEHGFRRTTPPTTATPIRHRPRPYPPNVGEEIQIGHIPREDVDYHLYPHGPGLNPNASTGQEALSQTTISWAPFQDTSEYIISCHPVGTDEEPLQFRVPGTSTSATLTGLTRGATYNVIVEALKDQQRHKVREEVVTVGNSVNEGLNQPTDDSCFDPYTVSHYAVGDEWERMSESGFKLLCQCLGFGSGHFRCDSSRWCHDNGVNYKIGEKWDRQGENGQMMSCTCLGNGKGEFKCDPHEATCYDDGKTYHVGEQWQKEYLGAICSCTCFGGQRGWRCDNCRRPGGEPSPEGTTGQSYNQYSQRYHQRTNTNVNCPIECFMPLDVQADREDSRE
# Sequence of UniProt P05787 (P05787 whole entry): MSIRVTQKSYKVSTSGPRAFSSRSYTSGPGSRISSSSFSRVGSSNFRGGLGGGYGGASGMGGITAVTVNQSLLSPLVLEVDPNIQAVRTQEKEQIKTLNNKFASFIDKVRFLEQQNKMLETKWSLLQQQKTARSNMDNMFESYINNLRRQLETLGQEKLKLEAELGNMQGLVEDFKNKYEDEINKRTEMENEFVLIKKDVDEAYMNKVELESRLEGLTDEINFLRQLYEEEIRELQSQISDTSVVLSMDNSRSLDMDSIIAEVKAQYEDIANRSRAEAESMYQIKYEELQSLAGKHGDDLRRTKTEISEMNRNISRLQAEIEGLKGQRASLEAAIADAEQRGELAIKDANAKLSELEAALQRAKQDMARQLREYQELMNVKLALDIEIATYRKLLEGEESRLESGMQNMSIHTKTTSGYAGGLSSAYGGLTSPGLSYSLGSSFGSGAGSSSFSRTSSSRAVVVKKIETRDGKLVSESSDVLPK
# Sequence of UniProt P02533 (P02533 whole entry): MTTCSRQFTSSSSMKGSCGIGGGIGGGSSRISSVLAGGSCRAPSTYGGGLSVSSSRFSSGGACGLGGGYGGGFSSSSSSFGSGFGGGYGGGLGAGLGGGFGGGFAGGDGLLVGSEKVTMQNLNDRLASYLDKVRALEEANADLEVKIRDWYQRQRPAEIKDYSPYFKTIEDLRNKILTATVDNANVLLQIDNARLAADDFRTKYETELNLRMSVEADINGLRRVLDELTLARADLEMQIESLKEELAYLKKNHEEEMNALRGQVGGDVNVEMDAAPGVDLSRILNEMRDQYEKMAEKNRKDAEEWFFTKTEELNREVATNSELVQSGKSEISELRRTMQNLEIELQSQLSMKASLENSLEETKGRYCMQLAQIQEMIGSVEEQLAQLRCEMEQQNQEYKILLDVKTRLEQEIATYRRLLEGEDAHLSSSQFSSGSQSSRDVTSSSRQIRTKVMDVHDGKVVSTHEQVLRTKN
# Sequence of UniProt Q9H910 (Q9H910 whole entry): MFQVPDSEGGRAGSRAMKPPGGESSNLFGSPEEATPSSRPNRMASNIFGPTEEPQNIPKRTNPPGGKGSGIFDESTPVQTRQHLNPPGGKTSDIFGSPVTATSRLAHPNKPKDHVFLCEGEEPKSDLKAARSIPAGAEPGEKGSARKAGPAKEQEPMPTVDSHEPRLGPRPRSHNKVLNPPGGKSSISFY
# Sequence of UniProt P06733 (P06733 whole entry): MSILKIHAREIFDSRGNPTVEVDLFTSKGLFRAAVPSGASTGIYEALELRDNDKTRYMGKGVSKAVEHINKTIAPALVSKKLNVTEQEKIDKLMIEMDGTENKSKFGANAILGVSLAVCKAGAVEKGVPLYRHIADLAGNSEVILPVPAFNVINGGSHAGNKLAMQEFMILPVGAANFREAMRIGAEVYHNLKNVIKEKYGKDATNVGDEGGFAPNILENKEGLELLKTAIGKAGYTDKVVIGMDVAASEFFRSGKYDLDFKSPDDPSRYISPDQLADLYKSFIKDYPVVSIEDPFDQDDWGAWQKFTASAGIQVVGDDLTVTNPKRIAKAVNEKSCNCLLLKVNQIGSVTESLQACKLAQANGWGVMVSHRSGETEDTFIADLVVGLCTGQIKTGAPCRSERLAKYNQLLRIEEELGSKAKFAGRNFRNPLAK
# Sequence of UniProt O43657 (O43657 whole entry): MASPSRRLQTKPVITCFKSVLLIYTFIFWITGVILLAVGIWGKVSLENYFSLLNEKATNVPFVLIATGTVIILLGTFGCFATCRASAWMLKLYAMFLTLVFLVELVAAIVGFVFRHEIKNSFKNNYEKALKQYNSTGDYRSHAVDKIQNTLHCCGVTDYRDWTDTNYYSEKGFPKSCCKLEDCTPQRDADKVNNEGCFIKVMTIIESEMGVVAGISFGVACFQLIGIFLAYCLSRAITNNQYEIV
# Sequence of UniProt Q16629 (Q16629 whole entry): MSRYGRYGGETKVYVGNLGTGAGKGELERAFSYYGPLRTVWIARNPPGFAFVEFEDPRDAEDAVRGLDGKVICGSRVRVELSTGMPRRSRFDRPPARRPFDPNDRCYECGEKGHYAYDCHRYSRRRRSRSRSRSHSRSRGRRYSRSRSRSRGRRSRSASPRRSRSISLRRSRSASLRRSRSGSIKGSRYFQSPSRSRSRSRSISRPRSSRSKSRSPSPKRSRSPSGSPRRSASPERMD
# Sequence of UniProt P60660 (P60660 whole entry): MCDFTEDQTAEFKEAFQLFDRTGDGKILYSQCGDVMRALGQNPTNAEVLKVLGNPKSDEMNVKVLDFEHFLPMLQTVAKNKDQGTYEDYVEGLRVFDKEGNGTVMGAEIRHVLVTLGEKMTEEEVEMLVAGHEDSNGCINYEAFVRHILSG
# Sequence of UniProt P15328 (P15328 whole entry, looked up): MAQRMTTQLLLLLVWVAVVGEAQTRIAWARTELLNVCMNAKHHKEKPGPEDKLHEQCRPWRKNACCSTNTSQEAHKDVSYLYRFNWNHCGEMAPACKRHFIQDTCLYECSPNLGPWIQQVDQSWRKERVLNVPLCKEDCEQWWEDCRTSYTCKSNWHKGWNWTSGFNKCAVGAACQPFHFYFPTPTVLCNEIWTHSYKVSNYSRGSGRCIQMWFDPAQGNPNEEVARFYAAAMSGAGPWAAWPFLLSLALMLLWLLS
row,Target,lysine labeling ratio R10:1
1,FOLR1 (lysine site: K41) (UniProt P15328),1.41 (active)
2,TMEM109 (lysine site: K215) (UniProt Q9BVC6),3.67
3,UniProt P02533 (lysine site: K405),7.37
4,THBS1 (lysine site: K50) (UniProt P07996),4.26
5,LAMB1 (lysine site: K1708) (UniProt P07942),3.33
6,UniProt P05187 (lysine site: K84),1.24 (active)
7,FN1 (lysine site: K269) (UniProt P02751),9.87
8,RBMX (lysine site: K217) (UniProt P38159),8.01
9,FN1 (lysine site: K1050) (UniProt P02751),1.47 (active)
10,UniProt Q15149 (lysine site: K2182),1.67 (active)
11,PGK1 (lysine site: K30) (UniProt P00558),2.54
12,TFRC (lysine site: K665) (UniProt P02786),1.78 (active)
13,ILF3 (lysine site: K535) (UniProt Q12906),0.982 (active)
14,FLNB (lysine site: K681) (UniProt O75369),2.09
15,ENO1 (lysine site: K406) (UniProt P06733),10
16,NUCB2 (lysine site: K171) (UniProt P80303),2.34
17,EPHA7 (lysine site: K272) (UniProt Q15375),2.33
18,UniProt P05787 (lysine site: K464),5.11
19,TGFBR3 (lysine site: K667) (UniProt Q03167),0.83 (active)
20,UniProt Q16629 (lysine site: K70),1.67 (active)

row,Target,lysine labeling ratio R10:1
1,FAT4 (lysine site: K2004) (UniProt Q6V0I7),1.27 (active)
2,UniProt P05787 (lysine site: K304),7.25
3,UniProt P60660 (lysine site: K81),3.44
4,IGF2R (lysine site: K303) (UniProt P11717),2.37
5,ANXA2 (lysine site: K204) (UniProt P07355),7.37
6,ROBO1 (lysine site: K503) (UniProt Q9Y6N7),7.35
7,IGF1R (lysine site: K887) (UniProt P08069),3.44
8,UniProt P02533 (lysine site: K328),11.3
9,TSPAN6 (lysine site: K179) (UniProt O43657),1.94 (active)
10,SPTAN1 (lysine site: K2195) (UniProt Q13813),1.91 (active)
11,TNFRSF10B (lysine site: K72) (UniProt O14763),3.31
12,ABCB1 (lysine site: K748) (UniProt P08183),1.52 (active)
13,CCT2 (lysine site: K135) (UniProt P78371),2.8
14,UniProt Q9UHN6 (lysine site: K887),1.21 (active)
15,DSG2 (lysine site: K254) (UniProt Q14126),8.19
16,UniProt P0C0S5 (lysine site: K14),1.12 (active)
17,JPT2 (lysine site: K90) (UniProt Q9H910),5.53
18,FAT1 (lysine site: K894) (UniProt Q14517),2.53
19,CHCHD3 (lysine site: K89) (UniProt Q9NX63),0.99 (active)
20,CALD1 (lysine site: K674) (UniProt Q05682),2.25
